Assay outcomes deposited in PubChem by National Center for Advancing Translational Sciences (NCATS).
AmpC inh no detg: qHTS Inhibitors of AmpC Beta-Lactamase (assay without detergent). 330,000 compounds, 0.52% hits. Potency, µM (titrated, usually from 57.1 µM), for inactives: at the highest dose activity change, negative = inhibition, most hits filed as inhibitors. AmpC nitrocefin hydrolysis, absorbance 480 nm, 0.0001% Triton. AID 485341, 2010;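 note: plate controls were no compound for no effect and no enzyme for full effect; nearly all actives have a fitted effect of over 20% in size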
Target sequence (P00811 whole entry, looked up): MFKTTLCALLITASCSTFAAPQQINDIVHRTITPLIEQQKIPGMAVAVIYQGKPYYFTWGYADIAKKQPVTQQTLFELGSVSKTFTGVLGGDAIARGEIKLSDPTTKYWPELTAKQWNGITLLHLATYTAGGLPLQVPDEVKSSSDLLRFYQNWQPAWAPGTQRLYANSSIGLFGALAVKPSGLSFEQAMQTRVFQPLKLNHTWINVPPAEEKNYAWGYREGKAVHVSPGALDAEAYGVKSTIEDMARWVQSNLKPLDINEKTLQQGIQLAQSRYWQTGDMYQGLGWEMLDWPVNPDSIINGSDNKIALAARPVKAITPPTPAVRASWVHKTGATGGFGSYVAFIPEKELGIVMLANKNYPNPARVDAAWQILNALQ
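AmpC (5.3 nM in the dispensed reagent) in 20 mM phosphate pH 7.0 with 0.01% (detergent screen) or 0.0001% Triton X-100 was preincubated with compounds for 15 min at room temperature. Nitrocefin was then added from an 800 uM solution, and hydrolysis was followed at 480 nm.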
Sm TGR block: qHTS Assay for the Inhibitors of Schistosoma Mansoni Peroxiredoxins; Schistosoma mansoni thioredoxin glutathione reductase (TGR), Q962Y6; purified TGR, DTNB reduction, TNB absorbance 405 nm; Potency, µM (titrated, usually from 114 µM), for inactives: top-dose activity change, negative = inhibition, usual class: inhibitors; 360,000 compounds, 3% hits; AID 485364, 2010; note: nearly all actives have a fitted effect of over 60% in size
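TGR 20 nM + NADPH 100 uM (dispensed conc.), cpd preinc 15 min RT; start with NADPH (500 uM addition) then DTNB (15 mM addition). Kinetic TNB absorbance, 405 nm filter. Four-parameter Hill fit across titration.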
AmpC inh detg: qHTS Inhibitors of AmpC Beta-Lactamase (assay with detergent); Potency, µM (doses to about 114 µM), for the others: at the highest dose activity change, negative = inhibition, actives largely listed as inhibitors; 370,000 compounds, 0.041% hits; AID 485294, 2010; AmpC hydrolysis of nitrocefin, absorbance 480 nm, 0.01% Triton; P00811;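 note: 0% = no-compound wells and -100% = no-enzyme wells; nearly all actives have a fitted effect of over 25% in size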
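20 mM phosphate pH 7.0 + 0.01% (detergent screen) or 0.0001% Triton X-100; 5.3 nM AmpC reagent; cpd preinc 15 min RT; nitrocefin (800 uM stock) to start; A480 q20 s × 4 min; Activity was normalised to no-enzyme and no-compound control wells.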
* hit, by the source's call; ? = inconclusive; . = no result given; [ ] = another dose, or the depositor's remark. Most compounds without a hit are left out; they make up all but 3.3% or so of the library. Calls come from the whole dose curve; as a rule, active = well fitted curve in the direction sought with a large enough effect; inconclusive = small, poorly fitted or top-dose-only effect, or another doubt; inactive = no such curve, though single readings can be large; an effect the other way counts as inactive or inconclusive. Unless noted, % is set by controls: 0 for no effect and ±100 for the full control effect; potency is the fitted concentration of half-maximal effect.

SMILES | AmpC inh no detg | Sm TGR block | AmpC inh detg
Cc1ccc(NC(=O)CCc2c(C)nc3c(-c4ccc(F)cc4)c(C)nn3c2C)cc1F | . | 8% | 11%
COC(=O)C1=C(C)OC(N)=C(C#N)C1c1ccc(OC)c(OC)c1OC (configuration not stated) | -6% | -4% | 1%
O=C(Cc1ccccc1)N1CCc2ccccc21 | -31% | -1% | 9%
COc1ccc(-n2c(/C=C/c3cccc(C(F)(F)F)c3)nc3ccccc3c2=O)cc1Cl | . | 4% | 0%
CC(C)[C@H](NC(=O)[C@@H]1CSC2c3ccccc3C(=O)N21)C(=O)NCc1ccncc1 (some centres not stated) | 2% | -11% | -2%
O=C(NC(=S)Nc1cccc(S(=O)(=O)NC2=NCCC2)c1)c1cc(-c2ccco2)nc2ccccc12 | -26% | 13µM* | -4%
N#Cc1c(-c2ccccc2F)cc(-c2cccnc2)nc1N | -16% | -8% | ?
COc1cc(/C=C(/C(=O)c2cccs2)c2nc3ccccc3[nH]2)cc(OC)c1O | -8% | 35µM* | ?
COc1cccc(-c2nc(SC(C(C)=O)C(=O)N(C)C)c3c(=O)n(C)c(=O)n(C)c3n2)c1 (configuration not stated) | . | -2% | 21%
COc1ccccc1/C=C/C(=O)NCC(=O)N/N=C/c1ccccc1 | -18% | -2% | -7%
Cc1ccc(C2=NN(C(=O)CSc3nc4ncc(Cl)cc4[nH]3)C(c3ccco3)C2)cc1 (configuration not stated) | 10µM* | 14µM* | ?
COc1cccc(NC(=O)Cn2c(CCC(=O)O)ccc2-c2ccccc2)c1 | -37% | -33% | -4%
Cc1cc(Cl)ccc1NS(=O)(=O)c1ccc2c(c1)CC(C)N2C(=O)C1CCC1 (configuration not stated) | . | 2% | 14%
O=C(/C=C/c1ccco1)NCc1ccc(F)cc1 | -28% | 3.2µM* | -8%
Cc1ccnc(NCc2ccccc2O)c1 | -30% | -6% | -13%
COC(=O)c1nc2nc(-c3cccs3)cc(C(F)(F)F)n2n1 | -12% | -1% | 1%
Cc1ccc(NC(=O)CSc2nccn2C2CCCC2)cc1 | . | 4% | 8%
Cc1ccc(C2C=C(c3ccccc3)Nc3nc(NS(=O)(=O)c4ccc(C)cc4)nn32)cc1 (configuration not stated) | . | -21% | 9%
COc1ccc(C[C@H]2CN3C(=NC[C@@H]3Cc3ccc(O)cc3)N2C[C@H](C)NC(=O)c2ccc(C)c(Br)c2)cc1 | -15% | 40µM* | 10%
COc1ccc(C(=O)N/C(=C\c2ccco2)C(=O)OCc2ccco2)cc1 | -36% | 28µM* | 0%
Cc1cc2c(c(=O)n1CCCn1ccnc1)C(c1ccco1)C(C#N)=C(N)O2 (configuration not stated) | -33% | 2% | -7%
CC(c1ccccc1)C1C(C#N)=C(N)OC2=C1C(=O)CC(C)(C)C2 (configuration not stated) | -16% | -26% | -3%
COc1ccc(C(c2c(O)cc(C)n(Cc3ccco3)c2=O)N2CCN(c3ccccc3)CC2)cc1 (configuration not stated) | . | 3.2µM* | 8%
CC(=O)Nc1ccc(N2C(=O)CC(N3CCSCC3)C2=O)cc1 (configuration not stated) | -2% | . | 10%
Cc1cccc(CNC(=O)Cn2ccc3cc(S(=O)(=O)N4CCC(C)CC4)ccc32)c1 | . | 1% | 17%
SMILES | AmpC inh no detg | Sm TGR block | AmpC inh detg
CCOC(=O)c1oc2ccc(S(=O)(=O)n3nc(-c4cc(OC)cc(OC)c4)cc3N)cc2c1C | . | 24% | 8%
Nc1cc(Nc2ccccc2)c2nonc2c1[N+](=O)[O-] | -9% | 2% | -9%
Fc1ccc(N/N=C2/CCSc3sccc32)c(F)c1 | -38% | 25µM* | -11%
CSCCCNC(=S)Nc1cccc(S(=O)(=O)NC2=NCCC2)c1 | -50% | ? | -14%
CCOC(=O)/C=C/C(=O)Nc1ccc(S(=O)(=O)N2CCc3ccccc32)cc1 | 16µM* | -19% | -11%
CCOC(=O)C1=C(O)/C(=C\c2cccc(OC)c2)N=C1C | -5% | 1% | -3%
COc1ccc(OC)c(NC(=O)Nc2cccc(OCc3cc(=O)n4cc(C)ccc4n3)c2)c1 | . | ? | 0%
CCCOc1ccc(C(=O)CCNc2cccc(Cl)c2)cc1 | -26% | ? | -13%
O=c1cc(CCl)nc2sc3ccccc3n12 | -18% | 40µM* | 0%
CCc1nc2ccc(C(=O)NCc3ccc(N(C)C)cc3)cc2nc1CC | . | 0% | -6%
